Bioassay records deposited in PubChem by Sanford-Burnham Center for Chemical Genomics.
Shown are actives, neighbours in structure and some others; about 2% of the full set was active somewhere.
Neddylation inh – cullin neddylation inhibition. P61081+Q13564. TR-FRET cullin neddylation, biochemical. inhibition, % at 25 µM. 0.58% of 360,000 active. AID 651699; in the data active = inhibition above about 36%
APOBEC3G inh – inhibitors of human APOBEC3G DNA deaminase. 0.28% of 330,000 active. inhibition, % at 20 µM. recombinant A3G, ssDNA deamination FAM/TAMRA fluorescence. Q9HC16;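 active = inhibition of at least 40% at 20 µM, with no more than 30% in the related APOBEC3A deaminase screen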;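 also: plate controls were DMSO wells with A3G for no effect and wells lacking A3G enzyme for full effect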
Target sequence (Q9HC16 whole entry, looked up): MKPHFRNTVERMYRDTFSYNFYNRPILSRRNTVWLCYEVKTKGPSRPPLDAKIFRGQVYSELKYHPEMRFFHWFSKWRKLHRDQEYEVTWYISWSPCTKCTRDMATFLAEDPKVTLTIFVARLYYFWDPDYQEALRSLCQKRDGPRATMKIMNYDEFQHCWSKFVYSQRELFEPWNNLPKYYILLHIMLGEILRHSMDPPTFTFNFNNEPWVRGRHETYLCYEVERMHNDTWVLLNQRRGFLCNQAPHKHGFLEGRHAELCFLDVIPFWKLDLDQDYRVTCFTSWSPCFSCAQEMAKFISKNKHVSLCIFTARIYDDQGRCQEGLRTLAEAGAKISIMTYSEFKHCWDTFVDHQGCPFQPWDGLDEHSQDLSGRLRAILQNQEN
NPR1 activator – GC-A (human) enzyme activation; HEK293 GC-A cells, cGMP TR-FRET, EC30 ANP; 0% at EC30 ANP, 100% saturating ANP; activation, % at 10 µM; 0.14% of 370,000 active; AID 1671463; in the data active = activation above about 40%
NPR2 activator – GC-B (human) receptor activation. P20594. HEK293-GC-B cells, CNP EC30, cGMP TR-FRET; 0% at EC30 CNP, 100% saturating CNP. activation, % at 10 µM. 0.11% of 370,000 active. AID 1920062;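 active = activation at 10 µM reaching about 35% in either raw or pattern-adjusted values, limit read from the data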
APOBEC3A inh – blocks human APOBEC3A ssDNA deamination; P31941; 0.41% of 330,000 active; recombinant A3A, FAM/TAMRA ssDNA deamination fluorescence; inhibition, % at 20 µM;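 active = at least 40% inhibition at 20 µM here, with at most 30% in a related deaminase screen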;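 also: plate controls were A3A with DMSO for no effect and wells lacking A3A enzyme for full effect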
Target sequence (P31941 whole entry, looked up): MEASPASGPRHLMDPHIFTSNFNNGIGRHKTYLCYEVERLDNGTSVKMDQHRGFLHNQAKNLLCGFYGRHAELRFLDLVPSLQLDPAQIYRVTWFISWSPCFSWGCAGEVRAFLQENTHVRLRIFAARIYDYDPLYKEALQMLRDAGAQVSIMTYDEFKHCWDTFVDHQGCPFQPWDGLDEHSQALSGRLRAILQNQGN
PfGluPho inh – PfG6PD (Plasmodium falciparum) enzyme inhibition | PfGluPho enzyme, NADPH resazurin-diaphorase fluorescence | inhibition, % at 20 µM | 0.78% of 350,000 active | AID 504690;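 active = inhibition reaching at least a set limit at 20 µM in the primary screen, cut at about 59% in these data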;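 also: 0% = DMSO wells with substrate and 100% = DMSO wells lacking glucose-6-phosphate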
A3A conf – APOBEC3A (human) deaminase inhibition, confirmed. AID 493151. recombinant A3A, ssDNA deaminase UDG fluorescence assay. shares compounds with APOBEC3A inh. inhibition, % at 20 µM. 63% of 1,400 active;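 active = inhibition reaching a set limit, 80% of the first screen's cutoff, at 20 µM in any replicate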;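 also: plate controls were DMSO wells with A3A for no effect and wells lacking A3A enzyme for full effect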
UDG ctr A3A – UDG inhibition in APOBEC3A counter-screen; shares compounds with APOBEC3A inh; UDG counterscreen, FAM/TAMRA uracil oligo fluorescence; inhibition, % at 20 µM; 1,000 tested, under 10 active; call rule not given here
An asterisk follows results filed as active; . = not tested or not shown.

SMILES | Neddylation inh | APOBEC3G inh | NPR1 activator | NPR2 activator | APOBEC3A inh | PfGluPho inh | A3A conf | UDG ctr A3A
C[N+]12CCCCC1[C@@H](CO)CCC2 (some centres not stated) | 5 | 22 | 1 | 1 | 56* | -13 | 71* | 2
Cc1ccc(NC2=C/C(=N/S(=O)(=O)c3cccs3)c3ccccc3C2=O)cc1C | 13 | . | -1 | 0 | . | -3 | . | .
COc1ccc(/C=C/c2ccc3ccccc3[n+]2C)cc1OC | -16 | 23 | . | . | 66* | 8 | 81* | 2
Cc1cc2nc(-c3ccc(SCC(=O)NC(C)C)nc3)[nH]c2cc1C | . | 4 | . | . | 10 | . | . | .
CC(CC(=O)Nc1cccc(S(=O)(=O)N2CCCCC2)c1)c1ccccc1 (configuration not stated) | 10 | 11 | -3 | -1 | 40* | 5 | 23 | .
Cc1ccc(OCCC(=O)Nc2ccc(F)c(Cl)c2)cc1 | -4 | -5 | -1 | 2 | -1 | 9 | . | .
COc1cccc(N2CCN(CC(=O)NC(=O)NCc3ccco3)CC2)c1 | 12 | 25 | -2 | -5 | 47* | -3 | 27* | -4
Cc1ccc(S(=O)(=O)N2CCCC2C(=O)N2CCc3ccccc3C2)cc1C (configuration not stated) | . | . | 2 | 2 | . | . | . | .
C[n+]1ccccc1/C=C/c1ccc(F)c(F)c1 | 8 | 17 | 8 | 2 | 53* | -6 | 55* | .
CCOCc1cnc(C)nc1NCC(=O)c1c(C)[nH]c2ccc(OC)cc12 | 11 | 21 | -2 | 4 | 55* | 4 | 80* | 2
CCCCN1CC(COCc2ccccc2)Oc2cccc(Oc3ccc(SC)c(C)c3)c2S1(=O)=O (configuration not stated) | . | . | 7 | 1 | . | . | . | .
Cc1cc(F)ccc1NC(=O)C1CCCO1 (configuration not stated) | 0 | -7 | 1 | 3 | 57* | -7 | 0 | 5
COCc1[nH]nc2c1C(c1ccc3c(c1)OCO3)N(Cc1ccccc1)C2=O (configuration not stated) | . | . | 14 | -5 | . | . | . | .
NS(=O)(=O)c1ccc(CCNC(=O)CCS(=O)(=O)c2ccc(Br)cc2)cc1 | 2 | 24 | -2 | 3 | 46* | 3 | 40* | .
COC(=O)C1CN(Cc2ccc(F)cc2)CCS(=O)(=O)N1Cc1ccc(OC)cc1 (configuration not stated) | . | . | -4 | -10 | . | . | . | .
O=C(NC1CCCCN(Cc2ccc(Cl)cc2)C1=O)C1C2CC3CC(C2)CC1C3 (configuration not stated) | . | . | 0 | 4 | . | . | . | .
Cc1ccc(C(c2c(O)nc3n(c2=O)CCS3)c2c(O)nc3n(c2=O)CCS3)cc1 | 10 | -3 | 2 | 4 | 53* | -4 | 11 | 2
COc1ccc(C2Nc3ccccc3C(=O)N2Cc2cccnc2)cc1COc1c(C)cccc1C (configuration not stated) | . | . | -12 | -11 | . | . | . | .
O=C(CCN1C(=O)/C(=C\c2ccccc2)SC1=S)NCCCN1CCOCC1 | -39 | -2 | -3 | -1 | -4 | 4 | . | .
COc1ccc(CC(=O)Nc2cccc(/C(C)=N/NC(=O)c3cccc([N+](=O)[O-])c3)c2)cc1 | -21 | 1 | -8 | 3 | 72* | -7 | 1 | .
CC1(C)Oc2ccc(C(=O)NC3CCCC3)cc2NC1=O | . | . | 4 | 7 | . | . | . | .
CCCCn1c(N)c(N(CCOC)C(=O)c2cc(-c3ccc(OC)c(OC)c3)nc3ccccc23)c(=O)[nH]c1=O | 8 | 9 | 4 | 4 | 52* | 0 | 40* | -1
C=CCOc1ccc(/C=C2/C(=O)ON=C2C)cc1OC | -4 | 3 | 41* | 23 | 1 | 20 | . | .
C=CCN1[C@H](C)COc2cccc(N3CCCC3)c2S1(=O)=O | . | . | -2 | -1 | . | . | . | .
COC(=O)C1=C(C)N(C)C(=NCc2cc(OC)c(OC)c(OC)c2)NC1c1cccc(C(F)(F)F)c1 (configuration not stated) | . | . | -7 | -4 | . | . | . | .
SMILES | Neddylation inh | APOBEC3G inh | NPR1 activator | NPR2 activator | APOBEC3A inh | PfGluPho inh | A3A conf | UDG ctr A3A
C[n+]1cccc(C(=O)NNC(=O)C23CC4CC(CC(C4)C2)C3)c1 | -2 | 21 | 1 | 0 | 82* | 3 | 69* | -3
COc1cc(/C=N\NC(=O)c2ccc(Cl)cc2)ccc1Oc1ccc([N+](=O)[O-])cn1 | -34 | 15 | -4 | 1 | 48* | -1 | 63* | -1
CCOc1ccc(-n2c(SCC(=O)Nc3ccc(S(=O)(=O)Nc4nccs4)cc3)nnc2-c2ccco2)cc1 | . | . | 0 | 2 | . | . | . | .
O=C(CCc1ccccc1)N[C@H]1[C@H](OCc2ccccc2)CCC[C@@]12C(=O)N(Cc1ccccc1)c1ccc(-c3ccccn3)cc12 | . | . | 0 | 4 | . | . | . | .
CC[N+]1(CC(O)COC2CC(C)CC(C)(C)C2)CCOCC1 (configuration not stated) | 5 | 24 | -1 | 5 | 43* | 7 | 75* | -4
Cc1cc(C(=O)O)ccc1-c1ccc(/C=C2\NC(=O)N(Cc3ccccc3Cl)C2=O)o1 | . | 16 | . | . | 35 | 3 | . | .
N#C/C(=C\c1ccc(-c2ccc([N+](=O)[O-])cc2Br)o1)C(=O)N1CCN(c2ccccc2)CC1 | -9 | 2 | -1 | 2 | 48* | 1 | 11 | .
CCOC(=O)COc1ccc(Br)cc1/C=C1\SC(N)=NC1=O | -5 | 6 | -11 | -13 | 53* | 11 | 50* | -5
CCCCn1c(N)c(N(CCC(C)C)C(=O)C2CC(=O)N(c3cccc(SC)c3)C2)c(=O)[nH]c1=O (configuration not stated) | 8 | 9 | 0 | -2 | 45* | 1 | 0 | .
Cc1c(NS(=O)(=O)c2cccc(C(=O)OCC(=O)c3ccc(Cl)cc3)c2)c(=O)n(-c2ccccc2)n1C | -18 | . | 61* | -2 | . | -18 | . | .
CCN1CCN(c2ccc(S(=O)(=O)N3CCCCC3)cc2NC(=O)/C=C/c2ccc(OC(F)F)cc2)CC1 | 4 | 12 | -3 | -6 | 46* | 7 | 59* | 2
COc1ccccc1-c1cc2nc(C)c(CCC(=O)NCc3ccc(F)cc3)c(C)n2n1 | . | -1 | 7 | -5 | 4 | 1 | . | .
CCC1N=C(SC)NC(C)=C1C(=O)c1ccccc1 (configuration not stated) | 6 | 19 | 6 | 6 | 48* | -6 | 35* | -3
Cn1c(SCc2c(Cl)cccc2Cl)nnc1-c1ccc2nonc2c1 | -20 | -5 | -2 | 3 | -2 | 1 | . | .
O=C(N/N=C/c1ccc(O)c(O)c1)c1ccc(CSc2cccc3cccnc23)cc1 | 6 | -7 | 1 | -2 | -1 | -22 | . | .
